The campaign covered roughly 220,000 compounds. About 8,200 (3.7%) were called active. Only a selection was taken, and actives are over-represented in it overall. Values without a mark were called inactive.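 How the source made its calls: active means compounds that reduced the stress-induced luciferase reporter signal by more than about 70% of percent inhibition (limit read from the data); inactive means the rest.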
Test: inhibitors of CHOP promoter induction, primary screen, cell-based, unfolded protein response, luciferase reporter (AID 2732);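 further: 0% = tunicamycin plus vehicle and 100% = wells without tunicamycin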
Conditions: CHO-K1 CHOP-promoter luciferase, tunicamycin-induced, 15-18 h; at 10 µM; stronger effect = higher value

Row | Compound | inhibition
1 | O=C(NCc1ccccc1)c1ccc(CNc2c(N3CCCC3)c(=O)c2=O)cc1 | 3.8%
2 | CC(C)CCn1c(CN(C)Cc2ccccc2)nc2c1c(=O)n(C)c(=O)n2C | 16%
3 | NC(N)=N/N=C/c1ccc(OCc2ccc(Cl)cc2Cl)cc1 | 108% (active)
4 | Oc1[nH]c2ccc(Br)cc2c1N=Nc1nn[nH]n1 | -5.13%
5 | Clc1cccc(-c2nc(NCC3CCCO3)c3ccccc3n2)c1 (stereo unspecified) | 14.2%
6 | COc1ccc(NC(=O)C2=C(C)NC(=O)NC2c2ccccc2[N+](=O)[O-])cc1 (stereo unspecified) | -5.78%
7 | COC(=O)C1=CN(C)C=C(C(=O)OC)C1c1ccc(Cl)cc1Cl | 78.2% (active)
8 | COc1ccc(C(=O)c2oc3ccc(Br)cc3c2NC(C)=O)cc1 | 10%
9 | Fc1c(F)c(C(F)(F)F)c(F)c(F)c1N1CCN(c2ccc3nnc(C(F)(F)F)n3n2)CC1 | 72.7% (active)
10 | Cc1csc(NC(=S)Nc2cccc(Cl)c2)n1 | -212%
11 | CCCCNc1nc2c(c(=O)n(C)c(=O)n2C)n1Cc1cccc(OC)c1 | 17.1%
12 | CC(NC(=O)C(C)(C)C)C(c1cccs1)N1CCN(Cc2ccccc2)CC1 (stereo unspecified) | -20.7%
13 | COc1cccc(/C=N/NC(=O)c2cccc([N+](=O)[O-])c2)c1OS(=O)(=O)c1ccc(C)cc1 | 0.84%
14 | COc1ccc(/C=C/C(=O)Nc2ccc3c(c2)OCCO3)cc1OC | -1%
15 | CC(C)(C)C(=O)Nc1c(Br)c(C2CC2)nn1-c1ccccc1 | 0.02%
16 | Cc1cccc(C2C3=C(CCCC3=O)N=C3c4ccccc4C(=O)C32)c1 (stereo unspecified) | 19.4%
17 | CC1=C/C(=N\OS(=O)(=O)c2ccccc2)C=CC1=O | 108% (active)
18 | Cc1ccc(-c2noc(CCC(N)=O)n2)cc1 | 10.7%
19 | COc1ccccc1-c1c(C#N)c(N)nc2c1CCC2 | -1.63%
20 | COc1cccc(OC)c1CN(C)C(=O)c1cnccc1C(F)(F)F | 16.4%
21 | CCc1ccc(-c2nn(-c3ccccc3)cc2CSC(=N)N)cc1 | 103% (active)

Row | Compound | inhibition
22 | CCOC(=O)C1CCN(c2c(Nc3cc(C)cc(C)c3)c(=O)c2=O)CC1 | 4.73%
23 | NC(=O)c1ccc(-c2csnn2)cc1 | 9.46%
24 | CCOC(=O)CN(C(=O)COc1nc(C)cc(C)c1C#N)c1ccc(Cl)cc1 | 23.1%
25 | CCOC(=O)N1CCN(C(=O)c2ccc(S(=O)(=O)c3ccc(C)cc3)c(NC(C)=O)c2)CC1 | 33.2%
26 | CCc1ccc(S(=O)(=O)NCC(O)COc2ccc(OC)cc2)cc1 (stereo unspecified) | 16.3%
27 | Cc1ccc(-n2c(SCC(=O)Nc3ccc4c(c3)OCO4)nnc2-c2ccccn2)cc1 | 23%
28 | COc1ccc(Cl)cc1NC(=O)CCN1CCOCC1 | 5.05%
29 | CCOC(=O)CN(C)S(=O)(=O)c1ccc(-c2cc(C(=O)OC)sc2C(F)(F)F)cc1 | -2.09%
30 | O=S(=O)(Cc1noc(-c2ccc(OC(F)(F)F)cc2)n1)c1ccc(F)cc1 | -5.94%
31 | COCCn1c(C)cc(C2=NNC(=Nc3ccc(F)cc3)SC2)c1C | -7.2%
32 | Brc1ccc(-c2csc(N/N=C/c3ccc4c(c3)OCO4)n2)cc1 | 26.8%
33 | Cc1cccc(C)c1OCC(O)CN1CCCCC1 (stereo unspecified) | 10.2%
34 | Cn1nc(C(C)(C)C)c([N+](=O)[O-])c1C(N)=O | 1.68%
35 | O=C(Cc1ccccc1)N/N=C/c1ccc(Cl)cc1Cl | -13.9%
36 | N#Cc1ccc(C(=O)Nc2nc(-c3cccs3)c(C(=O)C(F)(F)F)s2)cc1 | 74.7% (active)
37 | Cc1cc(C(=O)NCCc2ccc(Cl)cc2)n(-c2ccccc2)n1 | 16.9%
38 | CC(C)CCNC(=O)C1CCC(CNc2c(N3CCC(C)CC3)c(=O)c2=O)CC1 (stereo unspecified) | 1.09%
39 | CCOc1ccc2nc(Cl)c(C3CC(c4ccccc4)=NN3C(=O)c3cccs3)cc2c1 (stereo unspecified) | 90.5% (active)
40 | O=C1CC2(CC(c3ccc(Cl)cc3)=NO2)C(=O)N1c1ccccc1 (stereo unspecified) | 18.6%
41 | COc1ccccc1C1CCN(C(=S)Nc2ccc(Br)cc2)CC1 | 26.5%
42 | COc1ccc(/C=C/C(=O)Nc2cccnc2)cc1OC | 2.86%

Row | Compound | inhibition
43 | COc1cccc(-c2cnc(OC(C)(C)C)nc2OC(C)(C)C)c1 | 91.8% (active)
44 | O=C(Cn1cnc2cc([N+](=O)[O-])ccc2c1=O)NC(=O)NCc1ccccc1 | -6.05%
45 | CCNC(=S)N1CCN(CCN=CC2=C(O)CC(C)(C)CC2=O)CC1 | 13%
46 | Cc1cc(N)n(-c2ccc(S(=O)(=O)N3CCCC3)cc2[N+](=O)[O-])n1 | 7.68%
47 | Cc1c(C(=O)Nc2cccc(Cl)c2)cn2c(nc3ccccc32)c1C#N | 104% (active)
48 | COc1ccc(N(Cc2ccccc2)S(=O)(=O)c2cccc(C(=O)O)c2)cc1 | 3.03%
49 | COc1ccc2nc(NC(=O)NC3CCCCC3)sc2c1 | 26.1%
50 | Fc1cccc2ncnc(OCc3ccccc3)c12 | -2.5%
51 | COc1cc(C(=O)OC(C)C(=O)NCC2CCCCC2)cc(NC(=O)c2ccco2)c1OC (stereo unspecified) | 101% (active)
52 | Cc1cc(C)n(CC(C)NCc2c(C(=O)N3CCOCC3)nc3c(C)cccn23)n1 (stereo unspecified) | 11.3%
53 | O=C(Nc1nnc(SCc2ccc(Cl)cc2Cl)s1)C1COc2ccccc2O1 (stereo unspecified) | 71.3% (active)
54 | CC(=O)Nc1nc(C)c(-c2csc(Nc3ccc(S(N)(=O)=O)cc3)n2)s1 | 18.6%
55 | Cc1nc(Cl)c2oc3ccccc3c2n1 | -37.5%
56 | CCCSc1nc2c(c(=O)n(C)c(=O)n2C)n1Cc1ccc(C)cc1 | 77.2% (active)
57 | O=C1N/C(=N\N=C\c2ccco2)SC1Cc1ccc(F)cc1 (stereo unspecified) | 2.81%
58 | Cc1ccc(-c2c[n+](CC(=O)Nc3ccccc3)c3n2CCC3)cc1 | 16.6%
59 | c1csc(-c2nnc(COc3ncnc4sccc34)o2)c1 | 4.38%
60 | CCN(CC)C(=O)c1sc(NC(=O)c2ccco2)c(C#N)c1C | -5.34%
61 | Cc1cc(C)c(C#N)c(SCC(=O)Nc2ccccc2)n1 | 41.3%
